# NPC1 promoter act: qHTS Assay for NPC1 Promoter Activators | Huh7 NPC1 promoter luciferase reporter, 24 h | Potency, µM (series often up to 9.22 µM), for inactives: at the top dose activation, actives largely listed as activators | 2.4% of 320,000 active; also: % of control where 0% means no effect; nearly all actives have a fitted effect of over 60% in size
#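 Huh7 reporter cells (NPC1 promoter driving luciferase) are dosed with compound for 24 h at 37 °C, 5% CO2; luciferase detection reagent is then added and luminescence measured after 10 min at ambient temperature.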
# ELG1 genotox: qHTS screen for small molecules that induce genotoxicity in human embryonic kidney (HEK293T) cells expressing luciferase-tagged ELG1. AID 504466, 2011. 1.3% of 330,000 active. HEK293T ELG1-luciferase reporter, luminescence, 16 h. Potency, µM (series often up to 46 µM), inactives show at the top dose activity change, positive = activation, usual class: activators; also: % of control where 0% means no effect; nearly all actives have a fitted effect of over 60% in size
#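 Screening used a luciferase reporter fused to human ELG1 in HEK293T cells. Luminescence was read on a CCD plate imager after 16 hr exposure and 30 min ONE-Glo incubation.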
# Rab9 prom act: qHTS Assay for Rab9 Promoter Activators | Huh7 Rab9 promoter-luciferase reporter, luminescence, 24 h | Potency, µM (doses to about 9.22 µM), for the others: top-dose activation, negative = inhibition, hits mostly activators | 2.8% of 320,000 active | AID 485297, 2010; also: % of control where 0% means no effect; nearly all actives have a fitted effect of over 60% in size
#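 Huh7 cells stably carrying Rab9 promoter–luciferase reporter, plated 1500 cells/well, compound added after 2 h and incubated 24 h at 37 °C; luciferase luminescence then read after 10 min with detection reagent.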
# FLuc counter: qHTS profiling assay for firefly luciferase inhibitor/activator using purifed enzyme and Km concentrations of substrates (counterscreen for miR-21 project). Potency, µM (doses to about 57.5 µM), inactives show top-dose activity change, negative = inhibition, most hits filed as inhibitors. 6.9% of 360,000 active. AID 588342, 2011. purified FLuc, Km substrates, luminescence inhibition. Luciferin 4-monooxygenase (Photinus pyralis), P08659;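 also: plate controls were vehicle for no effect and reference inhibitor for full effect; nearly all actives have a fitted effect of over 55% in size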
# Target sequence (P08659 whole entry, looked up): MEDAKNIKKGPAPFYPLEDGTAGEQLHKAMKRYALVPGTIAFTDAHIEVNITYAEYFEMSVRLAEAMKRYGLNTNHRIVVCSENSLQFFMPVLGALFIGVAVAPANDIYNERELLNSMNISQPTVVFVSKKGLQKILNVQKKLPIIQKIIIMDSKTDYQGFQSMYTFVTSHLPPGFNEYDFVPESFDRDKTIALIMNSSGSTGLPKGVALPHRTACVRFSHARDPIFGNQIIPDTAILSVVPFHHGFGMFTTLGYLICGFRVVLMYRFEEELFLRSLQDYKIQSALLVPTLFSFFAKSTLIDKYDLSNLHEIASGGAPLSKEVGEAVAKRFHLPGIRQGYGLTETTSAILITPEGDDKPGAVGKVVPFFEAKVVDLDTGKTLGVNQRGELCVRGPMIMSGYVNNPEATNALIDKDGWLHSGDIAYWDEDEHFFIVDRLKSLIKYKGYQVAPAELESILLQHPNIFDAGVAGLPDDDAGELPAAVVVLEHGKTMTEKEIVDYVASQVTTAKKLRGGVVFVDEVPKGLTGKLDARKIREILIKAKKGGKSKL
#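 Biochemical qHTS of compounds, final roughly 60 µM downward over six points, against 10 nM purified firefly luciferase using Km concentrations of substrates (10 uM D-luciferin, 10 uM ATP) in Tris acetate pH 7.5 buffer; luminescence output.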
# SMN2 splice enh: qHTS Assay for Enhancers of SMN2 Splice Variant Expression; HEK293 SMN2-luciferase splicing reporter, luminescence, 30-36 h; Potency, µM (series often up to 46.1 µM), without a hit: top-dose activity change, positive = activation, usual class: activators; 2.8% of 210,000 active; also: % of control where 0% means no effect; nearly all actives have a fitted effect of over 55% in size
#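 qHTS luciferase splicing reporter: luminescence rises when SMN2 exon 7 is included in transfected HEK293 cells. Compound exposure lasted 30-36 h at 37C, with 4.5 mM final sodium butyrate as control, followed by a ONE-Glo read.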
# ELG1 repair inh: qHTS screen for small molecules that inhibit ELG1-dependent DNA repair in human embryonic kidney (HEK293T) cells expressing luciferase-tagged ELG1 | HEK293T ELG1-luciferase reporter, luminescence, 16 h; DNA damage induced by 5-fluorouridine | Potency, µM (highest dose often 46.1 µM), inactives show top-dose activity change, negative = inhibition, hits mostly inhibitors | 2.3% of 330,000 active; also: % is scaled to controls: 0 for no effect and ±100 for the full control effect; nearly all actives have a fitted effect of over 55% in size
#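 DMSO vehicle served as the neutral condition. Each well held 2,000 cells given 5-fluorouridine plus compound; after 16 hr at 37 °C/5% CO2, ONE-Glo was added and luciferase measured 30 min later.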
# Active calls of the source: *; u = inconclusive; x = no result given; [ ] = another dose, or the depositor's remark. Sampled rows, rich in hits. Any-hit rate of the full collection: about 9.4%. Calls follow the shape of the dose curve; as a rule, active = well fitted curve in the direction sought with a large enough effect; inconclusive = small, poorly fitted or top-dose-only effect, or another doubt; inactive = no such curve, though single readings can be large; an effect the other way counts as inactive or inconclusive. Potency is read from the fitted curve at half-maximal effect.
SMILES,NPC1 promoter act,ELG1 genotox,Rab9 prom act,FLuc counter,SMN2 splice enh,ELG1 repair inh
Cc1cc(C)c(Cn2c3ccccc3c3cnn(CC(=O)NC4CCC(C)CC4)c(=O)c32)c(C)c1 (configuration not stated),x,x,x,-5%,2%,x
Cc1ccc(Nc2c3c(nc4nncn24)CCC3)c(C)c1,x,x,x,-7%,-13%,x
Cc1c(CC(=O)N[C@@H](C)C(=O)O)c(=O)oc2cc3c(cc12)CCC(C)(C)O3,4%,0%,15%,u,x,14%
CCC1CSC(=Nc2ccc(C)cc2)N1C(=O)CN1C(=O)NC2(CCCC2)C1=O (configuration not stated),0.56µM*,2.6µM*,0.79µM*,17µM*,x,u
Cc1ccc(CNC(=O)COC(=O)c2cccc(S(=O)(=O)N3CCCCC3)c2)cc1,-6%,1%,-4%,u,x,0%
COc1cccc(N2CC(O)=C(c3nc4ccccc4s3)C2=N)c1,-5%,u,-1%,21µM*,u,u
CCOc1ccc(NC(=O)Nc2cccn(Cc3ccccc3)c2=O)cc1,3%,-1%,0%,9.5µM*,-20%,u
C/C(=C\c1ccccc1)C(=O)Nc1cc(C)on1,20%,u,u,15µM*,-33%,u
Cc1ccc(NC(=O)CC2Nc3ccccc3NC2=O)cc1Cl (configuration not stated),15%,u,23%,24µM*,-5%,u
O=C1c2ccccc2C(=O)N1C[C@]1(C(=O)O)NCCS1(=O)=O,x,x,x,x,4%[9.22 µM],x
Cc1nc(-c2ccc([N+](=O)[O-])cc2)sc1C(=O)O,24%,u,u,27µM*,x,u
Cc1ccccc1NC(=O)CN(c1ccc(Cl)cc1Cl)S(=O)(=O)c1ccccc1,x,x,x,1%,0%,x
O=C(c1cc(-c2ccc(Cl)c(Cl)c2)on1)N1CCOCC1,1.4µM*,u,2.8µM*,3µM*,x,u
Cc1cc(C(=O)COc2cccc(-n3cnnn3)c2)c(C)n1-c1ccccc1,3%,-9%,23%,3µM*,-32%,u
Cc1ccc2cc3c(nc2c1)N(Cc1ccco1)CC3,6%,u,1%,19µM*,-17%,18%
COc1cccc(OC)c1C(=O)Nc1nc(-c2ccccc2)cs1,-8%,-2%,-5%,1%,x,-11%
CCOc1cc(-c2cc(C(=O)O)c3c(-c4ccccc4)[nH]nc3n2)ccc1O,x,x,x,u,5%,x
CCC(Sc1nnc(-c2ccc(C)c(Cl)c2)n1CC)C(=O)Nc1nccs1 (configuration not stated),-4%,-17%,-10%,0%,-42%,u
Cc1ccc(-n2ncc(C(=O)NCCCN3CCCCC3)c2C2CCN(C(=O)OC(C)(C)C)CC2)cc1,x,x,x,-6%,x,x
Cc1cc(=O)n2[nH]c(-c3ccccc3Cl)cc2n1,2%,-1%,8%,24µM*,-14%,0%
Cc1ccc(OCC(=O)NC(=S)Nc2ccccn2)c(Br)c1,1.6µM*,0.13µM*,2.8µM*,0.19µM*,x,u
O=C(O)C1=C(C(=O)Nc2cc(C(F)(F)F)ccc2Cl)CCCC1,-6%,0%,-4%,-17%,4%,4%
COc1ccc(-c2csc(NC(=O)C3=COCCO3)n2)c(OC)c1,u,21µM*,u,24µM*,x,u
COc1ccccc1NC(=O)c1cc2cc(Br)ccc2cc1O,1%,-10%,-5%,17µM*,x,-17%
Cc1onc(-c2ccccc2Cl)c1C(=O)OCC(=O)Nc1cccc(S(=O)(=O)N(C)C)c1,-4%,-12%,-5%,-7%,-34%,16µM*
SMILES,NPC1 promoter act,ELG1 genotox,Rab9 prom act,FLuc counter,SMN2 splice enh,ELG1 repair inh
COC(=O)c1ccc(C(NC(=O)c2ccco2)[C@]2(C)C[C@H]2C2CCCCC2)cc1 (some centres not stated),x,x,x,x,-33%,x
c1ccc(-c2csc(N3CCSCC3)n2)cc1,13%,0%,u,24µM*,7%,u
CC(=NNC(=O)c1ccc(NS(=O)(=O)c2ccc(Br)cc2)cc1)c1cccnc1,x,-2%,x,x,x,-5%
Cc1ccc(NC(=O)Cn2c(=O)cc(-c3ccccc3)c3c(C)nn(C)c32)c(Cl)c1,x,x,x,8%,x,x
CCc1ccc2c(CN3CCN(S(=O)(=O)c4ccccc4F)CC3)cc(=O)oc2c1,x,-8%,x,x,x,23µM*
Oc1ccc(/C=N/Nc2ncc(Cl)cc2Cl)cc1,15%,u,13%,u,x,u
Cn1ncc2c(Nc3ccc(Br)cc3)nc(Nc3ccc(Br)cc3)nc21,-4%,-7%,-5%[1.84 µM],-12%,x,23µM*
COc1ccc(-c2cc3onc(-c4c(Cl)cccc4Cl)c3c(=O)n2C)cc1,-1%,-4%,1%,u,x,u
Cc1ccc(C)c(OCC(=O)O/N=C(\N)c2cccc([N+](=O)[O-])c2)c1,1%,0%,2%,-4%,x,-8%

# From PubChem BioAssay
